Myeloid diff 2 – induction of myeloid progenitor differentiation, primary screen, cell-based, flow cytometry, MLPCN library. calls only at 10 µM. ER-HoxA9 myeloid progenitors, lysozyme-GFP differentiation. actives 1% (n = 360,000);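 active = normalized GFP-positive differentiation at or above the plate's own cutoff, the solvent-only control mean plus 3 SD; inconclusive = no clear call, values can overlap the other calls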;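 also: cells exposed to compound for four days before flow analysis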
FAS TE block – FAS thioesterase domain inhibitors, primary screen, biochemical, fluorescence intensity, uHTS; Fatty acid synthase (Homo sapiens), P49327; actives 0.67% (n = 360,000); recombinant FAS-TE, OMFH fluorogenic substrate, fluorescence endpoint; inhibition, % at 15 µM; AID 602261, 2012;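 active = compounds whose normalised, plate-corrected inhibition of enzyme fluorescence in the single-dose primary screen is 50% or more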;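 also: 0% = DMSO with enzyme and 100% = substrate without enzyme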
GRIN3A LBD mod – binders of NR3A ligand-binding domain, primary screen, biophysical, differential scanning fluorimetry, uHTS | Glutamate receptor ionotropic, NMDA 3A (GRIN3A) ligand-binding domain | NR3A LBD differential scanning fluorimetry, Tm shift; 0% = protein alone, 100% = glycine-bound protein | Tm shift relative to glycine control, % at 25 µM | actives 2.5% (n = 340,000);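 active = melting temperature shift of at least 10% of the positive control shift, at one fixed dose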
rCAG binder – binders of r(CAG) RNA repeats, primary screen, biochemical, fluorescence; r(CAG) RNA repeat, TO-PRO-1 dye displacement fluorescence; inhibition, % at 3 µM; actives 1.3% (n = 370,000); AID 651821, 2012;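 active = inhibition above the plate cutoff, the mean of all test compounds on that plate plus 3 SD, cut at about 35% in these data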;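 also: 0% = DMSO alone and 100% = 100 µM mitoxantrone as full dye displacement; higher means more dye released from RNA so lower well fluorescence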
MPTP block – mitochondrial permeability transition pore inhibitors, primary screen, biochemical, isolated mouse mitochondria, absorbance; Ca2+ swelling absorbance, 30 min; inhibition, % at 10 µM; actives 1.4% (n = 360,000);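 active = inhibition of 50% or more, scaled per plate between neutral and stimulator controls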;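 also: 0% = DMSO wells given calcium and 100% = 1 mM EGTA wells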
* marks the source's active call; other numbers are inactive results; i = inactive; u = inconclusive; x = no result given; + = active, no number; ! = not active in a repeat. The list is not random: actives were taken first. Their share in the collection is about 5.7%.

SMILES	Myeloid diff 2	FAS TE block	GRIN3A LBD mod	rCAG binder	MPTP block
COc1ccc(NS(=O)(=O)c2ccc(N3CCOCC3)c(NC(=O)c3ccccc3Cl)c2)cc1	i	11	-11	7	-7
C=CCOC(=O)C1=C(C)N=c2s/c(=C3\C(=O)N(CC(=O)O)c4ccccc43)c(=O)n2C1c1ccc(OC)cc1 (stereo not given)	i	8	1	12	12
CCC(=O)Nc1ccc(NC(=S)NC(=O)/C=C/c2ccccc2)cc1	i	-2	15*	5	-2
COc1ccc2c(c1)CCCN2C(=O)C1CCCN(S(=O)(=O)c2cccs2)C1 (stereo not given)	x	x	x	0	x
CCOC(=O)c1ccc(NC(=O)c2ncn3c2C(=O)N[C@H](C)C3)cc1	+	-6	x	3	0
CN(C)S(=O)(=O)c1cccc(NC(=S)NC23CC4CC(CC(C4)C2)C3)c1	i	21	10*	11	26
CC(=O)Nc1ccc(Nc2ncnc3c2cnn3-c2cccc(C)c2)cc1	i	-11	22*	14	0
CC(C)C[C@@H]1COc2cccc(N3CCCC3)c2S(=O)(=O)N1	x	x	x	-1	x
COc1ccccc1C(CNC(=O)c1cccc(S(=O)(=O)N2c3ccccc3CC2C)c1)N(C)C (stereo not given)	i	0	0	-1	-2
Cc1ccc(NS(=O)(=O)c2ccc(NC(=O)CSc3ccc(Cl)cc3)cc2)c(C)c1	i	28	23*	19	8
CCN(C(=O)c1cccc(F)c1)c1ccccc1C	i	-3	0	-2	1
Cc1cc2c(c(=O)o1)[C@@]1(C(=O)N(C)c3c(Br)cccc31)C1=C(CCCC1=O)O2	x	x	x	1	x
O=C(Nc1ccccc1)Nc1ccc(NC(=O)c2ccccc2O)cc1	x	-1	42*	12	1
CCC(C)N(C(=O)CNc1nnnn1-c1ccccc1)C(C)CC (stereo not given)	x	x	x	-3	x
Cc1nc2ccc(NC(=O)c3ccc(C)c(S(=O)(=O)N4CCOCC4)c3)cc2s1	i	-2	13*	7	0
CC(C(=O)O)N(c1ccccc1Cl)S(C)(=O)=O (stereo not given)	i	-8	0	14	-2
CC(=O)Nc1ccc2c(c1)C(=O)c1cccc(C(=O)O)c1-2	i	-9	14*	1	-1
CNc1oc(C)nc1S(=O)(=O)c1ccccc1	i	-5	15*	1	-2
Cc1nc(CNS(=O)(=O)c2cccc(F)c2)cs1	i	-8	-10	2	1
O=C(Nc1ccc(-c2nc3ccccc3[nH]2)cc1)c1ccco1	i	-3	35*	x	0
O=C(NC(=S)NCCc1ccccn1)c1ccco1	i	-1	244*	-1	0
CCOc1ccccc1NC(=O)c1cc2c(C)nn(-c3ccccc3)c2s1	x	x	x	5	x
O=C(CSc1n[nH]c(-c2ccncc2)n1)Nc1ccccc1	x	-8	27*	1	0
COc1ccc(Cc2c(-c3ccc(C)cc3)nc3cc(C)c(Br)c(C)n23)c(C)c1	i	20	x	3	-1
COc1ccc(NC(=O)N(C)C[C@H]2OCc3cn(nn3)CCCC(=O)N([C@H](C)CO)C[C@@H]2C)cc1	x	x	x	-1	x
SMILES	Myeloid diff 2	FAS TE block	GRIN3A LBD mod	rCAG binder	MPTP block
S=C(NC1CCCCC1)N1CCc2ccccc2C1	i	7	11*	-6	2
O=C1CCCC2=C1[C@@]1(O[C@H]3C=CC=CN23)C(=O)N(c2ccccc2)c2ccccc21	x	x	x	7	x
COc1ccc(F)cc1C(=O)C1CCCN(C(=O)C2=C(C)OCCO2)C1 (stereo not given)	+	-9	-1	-10	-1
CC1CN(c2ccc(C(F)(F)F)cc2[N+](=O)[O-])CCN1S(C)(=O)=O (stereo not given)	i	-13	14*	-4	0
Cc1cc(C)cc(-n2nnc(C(=O)NCc3ccc(Cl)cc3)c2N)c1	i	11	32*	-4	0
CN1CCN(C(=O)C2CCN(c3ncc(C(F)(F)F)cc3Cl)CC2)CC1	i	3	1	-8	0
Cc1ccnc(NC(=O)Nc2cccc(F)c2)n1	i	-7	-1	1	0
O=C(Nc1ccccc1-c1nc2ccccc2[nH]1)c1ccc(N2C(=O)CCC2=O)cc1	+	-18	9	7	-2
CC(=O)c1ccc(OCCCC(=O)Nc2ccc(S(=O)(=O)N3CCOCC3)cc2)cc1	i	-3	22*	2	-2
Cc1ccc(O)c(-c2cc(C(=O)Nc3cccnc3)[nH]n2)c1	i	0	29*	6	4
Cc1cc(C(=O)O)ccc1-c1ccc(/C=C2\NC(=O)N(Cc3ccccc3Cl)C2=O)o1	i	25	-14	x	0
Cc1ccccc1S(=O)(=O)NC(=O)C1(C)CCN1C(=O)CCc1cccs1 (stereo not given)	i	-10	x	4	0
CN(CC(=O)Nc1cccc(F)c1)C(=O)CCCNC(=O)c1ccc(Cl)cc1	i	-3	1	-2	0
O=C(O)Cn1c(O)c(C=Nc2ccccc2)sc1=S	i	-7	1	-1	-1
COc1ccc(C2=NN(C(=O)CCC(=O)O)C(c3ccccc3F)C2)cc1 (stereo not given)	i	-3	-1	1	0
CC(c1nc2ccccc2[nH]1)N(C(=O)Cc1csc2ccccc12)c1cccnc1 (stereo not given)	i	-6	x	2	0
CC(C)=CC(=O)Nc1ccc(Cl)cc1	i	3	-37	-1	3
Cc1cc(C(=O)CN2C(=O)c3ccccc3C2=O)c(C)n1C1CC1	i	-4	17*	-1	0
Nc1c(C(=O)Nc2ccccc2)sc2nc(-c3cccnc3)ccc12	x	x	x	5	x
O=C(Cc1ccccc1)Nc1nc(=O)c2ccccc2s1	i	2	-2	8	0
CC(=O)c1sc2nc(-c3cccs3)ccc2c1N	i	2	22*	34	1
Cc1ccc2c(c1)c1c3n2CCN=C3CCC1	+	-5	-1	2	1
CCCSc1nsc(NC(=O)C(c2ccccc2)c2ccccc2)n1	i	24	18*	x	12
COc1ccc(C(=O)NCCc2ccccc2F)cc1OC1CCN(C(C)=O)CC1	i	-6	2	-7	-2
Cc1c(/C=N/Nc2nc3ccccc3[nH]2)c2ccccc2n1C	i	-20	3	23	1
CCn1c(C)cc(/C=C2/SC(=S)NC2=O)c1C	i	-6	0	0	1
Cc1ccc(OCC(=O)c2cc(C)n(-c3cc(C)on3)c2C)c([N+](=O)[O-])n1	+	10	-1	-1	-1
COc1ccc(-c2noc(CSc3nc(-c4ccccc4)cc(=O)[nH]3)n2)cc1OC	i	3	-1	18	-2
Cc1ccc(O)c(C(=O)c2cnc3c(c2)COc2ccccc2-3)c1	+	24	-6	1	-2

Screening results: PubChem BioAssay, several laboratories
